Screens deposited in PubChem by The Scripps Research Institute Molecular Screening Center.
Only a selection was taken, and hits are over-represented in it overall.
TTR transcr act – activators of transthyretin transcription. SH-SY5Y TTR promoter Gaussia luciferase, luminescence; 100% = recombinant luciferase protein wells. activation, % at 16.7 µM. 92,000 compounds, 1.3% hits;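 active = activation above the mean of all tested compounds plus 3 SD, cut at about 9.5% in these data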;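 note: cells exposed to compounds for one day before reading; 0% = median of all test compound wells on the plate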
HuH7 TTR inh – counter-screen for TTR activators: TTR transcription inhibitors in HuH7 cells | shares compounds with TTR transcr act | HuH7 TTR promoter-Gaussia luciferase reporter, luminescence | inhibition, % at 16.7 µM | 1,100 compounds, 4% hits | AID 1117279;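 active = average inhibition above the solvent-only control wells' mean plus 3 SD, cut at about 15% in these data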;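 note: 0% = cells with DMSO only and 100% = cells with inhibitor control FD; inhibitors lower well luminescence so higher value means more inhibition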
TTR up confirm – human TTR transcription activation, confirmation; SHSY5Y TTR promoter Gaussia luciferase, luminescence; 100% = purified Lucia enzyme wells, no cells; 1,100 tested, under 10 active; shares compounds with TTR transcr act; activation, % at 16.7 µM;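 active = mean activation above a set limit taken from the earlier primary screen, cut at about 11% in these data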;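 note: 0% = DMSO-treated cells and 100% = recombinant Lucia luciferase without cells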
* hit, by the source's call.

SMILES	TTR transcr act	others
COc1cc(NS(=O)(=O)c2ccc(NC(=O)COc3ccc(C)cc3)cc2)nc(OC)n1	0
c1cc2c(cc1C1=Nn3c(nnc3C3CCCCC3)SC1)OCO2	9.9*	HuH7 TTR inh=30*;TTR up confirm=-1
CC(C)CN(C(=O)CCCSc1nc2ccccc2[nH]1)c1c(N)n(Cc2ccccc2)c(=O)[nH]c1=O	0
O=C(CN(C(=O)OCC1c2ccccc2-c2ccccc21)[C@@H](Cc1ccccc1)C(=O)O)OCc1ccc(C(=O)NCc2ccccc2)cc1	12*	HuH7 TTR inh=-21;TTR up confirm=2
Nc1ccccc1SCC(=O)Nc1cccc2ccccc12	-1
COc1ccc(CN2CCN(Cc3csc(C(C)=O)c3)CC2CCO)c(C)c1C (stereo not given)	4
COc1ccccc1CC(NC(C)=O)C(=O)NC1CCN(C(=O)c2ccc([N+](=O)[O-])cc2)CC1 (stereo not given)	13*	HuH7 TTR inh=-8;TTR up confirm=0
Cn1c(N)c(C(=O)COC(=O)c2ccc(Cl)c(S(=O)(=O)N3CCCC3)c2)c(=O)n(C)c1=O	-1
Cc1cccc2c1CCC1CN(Cc3ccccc3)S(=O)(=O)N21 (stereo not given)	-1
O=C(CCCc1ccccc1)NC1CCSC1=O (stereo not given)	1
CC(C)(C)NC(=O)C(c1cccnc1)N(C(=O)c1cccs1)c1ccc(C(C)(C)C)cc1 (stereo not given)	2
Cc1ccc(-c2c3c(nc4sc(C(N)=O)c(N)c24)CCCC3)o1	-1
CCCCNC(=O)Cn1cnc2c(cnn2-c2ccc(C)c(C)c2)c1=O	2
CCOC(=O)NNC1CC(=O)N(c2ccccc2)C1=O (stereo not given)	2
CN(c1cccc(F)c1)c1cc2c(c3c1ccn3C)C1CCC2O1 (stereo not given)	1
O=C(OCC#CCSc1nnc(-c2cccc3ccccc23)o1)c1ccsc1	-1
Cc1cccc(NC(=O)OC2CC3CC2[C@H]2CCCCN2C3)c1 (stereo not given in full)	-1
COC(=O)c1cnc(Nc2nc(C(N)Cc3ccccc3)cs2)nc1C(F)(F)F (stereo not given)	0
O=C(NCCc1ccccc1)OCc1cn(Cc2ccccc2Cl)nn1	1
O=C(Nc1ccc(F)cc1)N(Cc1cccs1)Cc1cc2cc3c(cc2[nH]c1=O)OCO3	28*	HuH7 TTR inh=-27;TTR up confirm=0
CC1(c2nnnn2Cc2ccccc2)CCSCC(=O)N1Cc1cccs1 (stereo not given)	0
COc1cc(NC(=O)c2ccccc2Cl)ccc1NC(=O)c1ccco1	-2
COc1cccc(Cn2cc(COC(=O)NCC(C)C)nn2)c1	0
CC(C)c1ccc(NC2CCCN(C(=O)c3cnc4ccccn4c3=O)C2)cc1 (stereo not given)	0
O=C(Nc1ccccc1)Nc1nc2ncccn2c1-c1ccc(F)c(F)c1	-2
SMILES	TTR transcr act	others
COc1cc(S(=O)(=O)NC2CCCCC2C)ccc1-n1cnnn1 (stereo not given)	14*	HuH7 TTR inh=-11;TTR up confirm=0
CCCn1c(C(O)c2ccc(OC)cc2)nc2ccccc21 (stereo not given)	9.8*	HuH7 TTR inh=-17;TTR up confirm=0
C[C@@H]1[C@H](c2ccccc2)OC(O)([C@H](Cc2ccccc2)NC(=O)OC(C)(C)C)CN1C (stereo not given in full)	-1
O=C(NCCc1ccccc1)OCc1cn(Cc2ccccc2F)nn1	20*	HuH7 TTR inh=-2;TTR up confirm=0
COc1cc2cc(CN(CCc3cccc(C)c3)C(=S)NCCCN(C)C)c(=O)[nH]c2cc1OC	-1
N#Cc1c(F)cccc1NCc1cccs1	14*	HuH7 TTR inh=-9;TTR up confirm=1
COc1ccc(C(C)(NC(C)=O)c2nc(-c3cc(F)cc(F)c3)cs2)cc1 (stereo not given)	-2
COC(=O)[C@]12C[C@H](CC(=O)N3CCOCC3)C(=O)N(Cc3cccc4ccccc34)C1=C[C@H](C1CCCC1)O[C@@H]2C	-1
O=C(NCCc1ccccc1)C1CCN(S(=O)(=O)c2cccc3nonc23)CC1	-3
COc1ccccc1CNC(=O)CCS(=O)(=O)c1ccc2c(c1)CCN2C(C)=O	-2
CCCCCCC(=O)Oc1cccc(C2=CC(=O)CC(C)(C)C2=O)c1	9.7*	HuH7 TTR inh=0;TTR up confirm=0
CC(NC(=O)c1ccc(C23CC4CC(CC(C4)C2)C3)cc1)C(=O)O (stereo not given)	-2
COC(=O)[C@]12CCCCC=C1N(Cc1ccc(OC)cc1)C(=O)[C@@H]2CC(=O)NCCCCc1ccccc1	10
COC(=O)c1ccc(NC(=O)CN2CCN(CCO)CC2)cc1	-1
CCC[C@H]1[C@H](N)CC[C@@]23CCCN2C(=O)CCC[C@@H]13	0
Cc1ccccc1CN1CCN(S(=O)(=O)c2cccc3nsnc23)CC1	12*	HuH7 TTR inh=-17;TTR up confirm=1
CC12CN(C(=O)c3ccc([N+](=O)[O-])cc3)CC(C)(CN(C(=O)c3ccc([N+](=O)[O-])cc3)C1)C2=O	-1
Cc1ccc(/C=N\NC(=O)c2cncc(Br)c2)o1	2
S=c1[nH]nc(-c2cc(-c3ccccc3)n[nH]2)n1/N=C/c1cccs1	0
S=c1[nH]ncn1/N=C/c1ccccc1	18*	HuH7 TTR inh=-5;TTR up confirm=0
COP(=O)(O)[C@@H](CC(C)C)NC(=O)OCc1ccccc1	0
O=C(Cn1cnc2ccccc2c1=O)N1CCOCC1	12*	HuH7 TTR inh=-10;TTR up confirm=0
COC(=O)CSc1nc2cc3c(cc2cc1C)OCO3	0
O=C(CNC(=O)c1ccncc1)N/N=C/c1ccccc1[N+](=O)[O-]	0
COc1ccc(C(=O)OCCN(C)C2CN(Cc3cn(Cc4ccccc4Cl)nn3)S(=O)(=O)C2)cc1OC (stereo not given)	9
SMILES	TTR transcr act	others
O=C(Nc1ccccc1Cl)OC1CC2CC1[C@H]1CCCCN1[C@H]2Cc1ccccc1 (stereo not given in full)	-1
N=c1sccn1CC(=O)Nc1cccc2ccccc12	2
CCCC1CCC2(CC1)CCC2OC(=S)Nc1ccccc1C(F)(F)F (stereo not given)	0
C#CCOCCOCCOCCNc1nc(N2CCN(C(=O)Cn3cc(CCCCN)nn3)CC2)nc(N2CCN(C(=O)[C@H]([C@@H](C)CC)n3cc(CCCN=C(N)N)nn3)CC2)n1	-1
Cc1cc(C)n(C(=O)CNC(=O)C(c2ccccc2)c2ccccc2)n1	-1
O=C(c1cccc(Br)c1)N1CCN(C(=O)N2CCOCC2)CC1	1
O=C1CCCc2c1nc(-c1ccc([N+](=O)[O-])cc1)n2O	12*	HuH7 TTR inh=2;TTR up confirm=-1
OC(C#CCN1CCCC1)c1ccccc1 (stereo not given)	-1
Nc1[nH]c(C(=O)c2ccccc2)c(-c2ccc3ccccc3c2)c1C(=O)NCCc1ccc(Cl)cc1	4
Cc1ccc(NC(=O)OC2CC3CC2[C@H]2CCCCN2[C@H]3C)cc1 (stereo not given in full)	0
CCCC1CCC2(CC1)CCC2OC(=S)Nc1cccc(C(F)(F)F)c1 (stereo not given)	2
C=CCn1c(=O)/c(=C/c2cc(OC)c(OC)c(OC)c2)s/c1=C(/C#N)c1nc2ccccc2n1C	-2
N/C(=N\O)c1cccc(CS(=O)(=O)c2ccccn2)c1	10.0*	HuH7 TTR inh=-11;TTR up confirm=0
COC(=O)[C@]12C[C@H](CC(=O)N3CCN(C(=O)C4CC4)CC3)C(=O)N(Cc3cccc4ccccc34)C1=C[C@H](C(C)C)O[C@@H]2C1CC1	-1
NC(=O)c1c(N)[nH]c(C(=O)c2ccccc2)c1-c1ccccc1C(F)(F)F	0
